Data: PubChem BioAssay AID624331 (National Center for Advancing Translational Sciences (NCATS), 2012)
Inconclusive results are not listed. A call without a number means that no potency is given here. Calls of active or inactive are those of the source. Calls follow the shape of the dose curve; as a rule, active = well fitted activation curve with a large enough effect; inconclusive = small, poorly fitted or top-dose-only effect; inactive = no such curve, though single readings can be large or run the other way.

Assay: qHTS assay for re-activators of p53 using a Luc reporter: Hit Validation with no p53 Expressed
Settings: p53-null cells, luciferase reporter counter-screen; series mostly up to 46.1 µM
How it was run: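 Without p53 expression, cells (1000/well, Opti-MEM + 10% FBS) were exposed 24 h at 37 deg C to compounds in a 1:5 series from 10 mM stock (top 46.1 µM in well). Luminescent signal read 10 min after Amplite addition; actives flag unspecific activation.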
Potency is read from the fitted curve at half-maximal effect.

Row | Compound | Potency
1 | O=C(N/N=C1\CCc2ccccc21)c1ccccc1O | inactive
2 | Cc1cs/c(=N/C(=S)Nc2ccccc2)n1C | 1300 nM (active)
3 | O=C1/C(=C/Nc2ccc3c(c2)OCO3)CCc2ccccc21 | inactive
4 | CC(C)CC(NC(=O)C1CCC(=O)N1)C(=O)NC(CC(C)C)C(=O)N1CCCC1C(N)=O (centres undefined) | inactive
5 | Oc1ccccc1-c1cc(-c2ccc3c(c2)OCCO3)n[nH]1 | inactive
6 | Cc1c(C(=O)OC2CCC(C)CC2)[nH]c2c1C(=O)CCC2 (centres undefined) | inactive
7 | c1ccc(-c2cc3cc4c(cc3cn2)OCO4)cc1 | inactive
8 | COc1cccc(/C=N/NC(=O)c2nc(-c3ccccc3)cc(-c3ccccc3)n2)c1O | inactive
9 | S=C(Nc1ccccc1)Nc1nc2ccccc2n1CCOc1ccc(Br)cc1 | inactive
10 | COc1ccc(N2CCN(C3CCCN(Cc4cccc(OC)c4)C3)CC2)cc1 (centres undefined) | inactive
11 | O=C1c2cccc3cc([N+](=O)[O-])cc(c23)C(=O)N1CCN1CCCC1 | inactive
12 | Cc1ccc(CSc2nc3ccncc3[nH]2)cc1 | inactive
13 | Cc1ccc(NC(=O)Nc2ccccc2)c(Br)c1 | inactive
14 | CCOCC(=O)Nc1nc2ccc(OCC)cc2s1 | inactive
15 | O=C(CNS(=O)(=O)c1cccc(Cl)c1)Nc1ccc(-c2nc3ccccc3s2)cc1 | inactive
16 | O=C(NCc1ccc(-c2nc3ccccc3s2)cc1)c1cc2ccccc2o1 | inactive
17 | Cc1ccc2nc(NC(=O)c3ccc(Cl)s3)sc2c1 | inactive
18 | c1ccc(-n2ncc3c(N4CCCCC4)ncnc32)cc1 | inactive
19 | O=C(Nc1ccc(N2CCCCCC2)cc1)c1ccc[nH]1 | 1840 nM (active)
